From PubChem
The sample as a whole holds a higher share of hits than the screen did.
IDE exosite inh = exo-site inhibitors of human insulin-degrading enzyme; P14735; purified IDE, FL-6b probe fluorescence polarization; stronger effect = lower value; z-score at 20 µM; hit rate 6.3% among 17,000; AID 1259349;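 active = z-score of -3 or lower, meaning strong loss of probe binding signal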;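 also: His-tagged human IDE residues 42-1019 made in E. coli with 30 nM FL-6b probe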
Target sequence (P14735 42-1019 limits assumed): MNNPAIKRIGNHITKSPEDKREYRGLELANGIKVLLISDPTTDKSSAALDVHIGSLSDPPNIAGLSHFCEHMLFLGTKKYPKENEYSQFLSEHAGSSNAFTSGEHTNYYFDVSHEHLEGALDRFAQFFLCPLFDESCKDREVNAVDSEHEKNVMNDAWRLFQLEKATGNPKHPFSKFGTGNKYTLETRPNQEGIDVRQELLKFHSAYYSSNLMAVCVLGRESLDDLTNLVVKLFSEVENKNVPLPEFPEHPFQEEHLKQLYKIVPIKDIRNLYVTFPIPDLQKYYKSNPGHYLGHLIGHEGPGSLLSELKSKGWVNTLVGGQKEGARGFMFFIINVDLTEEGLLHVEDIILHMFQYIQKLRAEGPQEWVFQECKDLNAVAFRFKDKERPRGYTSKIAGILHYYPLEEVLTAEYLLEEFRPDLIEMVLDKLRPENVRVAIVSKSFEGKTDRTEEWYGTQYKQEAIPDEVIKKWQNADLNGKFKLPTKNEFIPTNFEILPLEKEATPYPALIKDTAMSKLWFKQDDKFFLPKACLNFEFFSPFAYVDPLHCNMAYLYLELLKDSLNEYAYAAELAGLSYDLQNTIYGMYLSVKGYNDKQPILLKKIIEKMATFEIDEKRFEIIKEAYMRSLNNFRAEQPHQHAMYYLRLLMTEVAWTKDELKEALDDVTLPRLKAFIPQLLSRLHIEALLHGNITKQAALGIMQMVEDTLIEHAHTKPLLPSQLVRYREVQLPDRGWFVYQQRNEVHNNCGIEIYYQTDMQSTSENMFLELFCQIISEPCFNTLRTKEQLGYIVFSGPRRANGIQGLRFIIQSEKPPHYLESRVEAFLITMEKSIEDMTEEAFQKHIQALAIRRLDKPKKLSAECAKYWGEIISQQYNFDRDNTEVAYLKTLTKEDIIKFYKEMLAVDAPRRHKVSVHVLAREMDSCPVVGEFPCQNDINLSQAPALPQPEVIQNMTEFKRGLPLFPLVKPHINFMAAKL
Numbers stand for hits; - = inactive.

SMILES	IDE exosite inh
COCC#Cc1ccc([C@@H]2[C@H]3CN(C(=O)c4ccncc4)CC(=O)N3[C@H]2CO)cc1	-
COC(=O)C[C@@H]1CC[C@@H]2[C@H](COc3ccc(NC(=O)Nc4c(C)noc4C)cc3C(=O)N2C)O1	-
COc1cccc(C#Cc2ccc([C@@H]3[C@@H](CO)N4C(=O)CN(S(=O)(=O)c5ccccc5C)C[C@H]34)cc2)c1	-
O=C(C1CC1)N1C[C@H]2[C@@H](c3ccccc31)[C@@H](CO)N2C(=O)c1ccccc1	-
Cc1ccccc1S(=O)(=O)N1C[C@@H]2N[C@H](C1)C2c1ccc(-c2cccc(C#N)c2)cc1 (stereo not given in full)	-
Cc1ccc(-c2ccc([C@H]3[C@H](CO)N4C(=O)CN(C(=O)Cc5ccccn5)C[C@@H]34)cc2)cc1	-
C[C@@H]1CN([C@H](C)CO)C(=O)CCCn2cc(nn2)CO[C@H]1CN(C)C(=O)NC1CCCCC1	-
O=C(C[C@@H]1CC[C@H]2[C@@H](COC[C@H](O)CN2C(=O)Nc2ccc(F)cc2)O1)NC1CCC1	-
N#C[C@@H]1[C@@H](c2ccc(/C=C/c3ccccc3)cc2)[C@@H](CO)N1C(=O)Cc1ccccn1	-9.5
O=C(Nc1ccccc1F)N1CCCCN2[C@H](CO)[C@H](c3ccc(C#Cc4ccccc4)cc3)[C@@H]2C1	-
CCC(=O)NC[C@H]1[C@H](c2ccc(-c3cccc(F)c3)cc2)[C@H](CO)N1C(=O)CC	-
COc1cccc(C#Cc2ccc([C@H]3[C@@H](CO)N(C(=O)C4CCOCC4)[C@H]3C#N)cc2)c1	-5.1
CN1CCCCN2[C@H](CO)[C@H](c3ccc(-c4cccnc4)cc3)[C@@H]2C1	-
O=C(Nc1ccc(F)cc1)N1CC(=O)N2[C@H](C1)[C@@H](c1ccc(C#Cc3ccc(F)cc3)cc1)[C@@H]2CO	-
O=C(CN1CCOCC1)N1CCCCN2[C@H](CO)[C@@H](c3ccc(-c4ccccc4)cc3)[C@@H]2C1	-
O=C(c1cccnc1)N1CC2(C1)[C@H](c1ccccc1)[C@H](CO)N2Cc1ccc(Cl)cc1	-
COc1cccc(-c2ccc([C@H]3[C@H](C#N)N(C(=O)Cc4ccccc4)[C@H]3CO)cc2)c1	-3
N#C[C@H]1[C@H](c2ccc(C#Cc3ccccc3F)cc2)[C@H](CO)N1C(=O)C1CC1	-
N#C[C@H]1[C@H](c2ccccc2)[C@@H](CO)N1C(=O)C1CCCC1	-
COc1ccc(-c2ccc3c(c2)[C@H]2[C@H](CCN2Cc2cncnc2)[C@H](CO)N3)cc1	-
CCS(=O)(=O)N1CC(=O)N2[C@H](CO)[C@@H](c3ccc(-c4ccccc4)cc3)[C@@H]2C1	-5.4
COc1ccccc1-c1ccccc1[C@H]1[C@@H](C#N)N(C(=O)C2CCC2)[C@@H]1CO	-
CC(=O)N1[C@H](CO)[C@@H](c2ccccc2)[C@@H]1CN(C(=O)c1ccccc1)C(C)C	-
CO[C@@H]1CC[C@@H]2CCN(C)C(=O)[C@H](C)N(C)C(=O)c3cccc(C#N)c3OC[C@@H]1O2	-
C[C@@H]1CN([C@@H](C)CO)C(=O)c2cc(NC(=O)Nc3ccc(C(F)(F)F)cc3)ccc2O[C@@H](C)CCCCO[C@@H]1CN(C)CC1CCCCC1	-
SMILES	IDE exosite inh
C/C=C/c1ccc([C@@H]2[C@H]3CN(C(=O)c4ccc(F)cc4)CC(=O)N3[C@H]2CO)cc1	-
O=C(C1CCCCC1)N1CC(=O)N2[C@H](C1)[C@@H](c1ccc(-c3cccnc3)cc1)[C@@H]2CO	-
COc1ccc2c3c([nH]c2c1)[C@@H](CO)N(CC1CCCCC1)CC31CN(C(=O)C2CCOCC2)C1	-
OC[C@H]1[C@@H](c2ccc(-c3ccccc3)cc2)[C@@H]2CN(CCC(F)(F)F)CCCCN12	-
Cc1ccccc1-c1ccc([C@@H]2[C@@H](CO)N3C(=O)CN(C(=O)Cc4ccccn4)C[C@H]23)cc1	-5.8
O=C(C[C@H]1C=C[C@@H](NS(=O)(=O)c2ccccc2)[C@@H](CO)O1)NCCN1CCCCC1	-
O=C1CNC[C@H]2[C@@H](c3ccc(-c4ccccc4F)cc3)[C@H](CO)N12	-
CN1[C@H](CO)[C@@H]2c3ccccc3N(C(=O)C3CCCCC3)C[C@@H]21	-
CS(=O)(=O)N1CC(=O)N2[C@@H](CO)[C@H](c3ccc(C#Cc4ccc(F)cc4)cc3)[C@@H]2C1	-
CNC[C@H]1OCc2cnnn2CCCC(=O)N([C@@H](C)CO)C[C@H]1C	-
O=C1CN(S(=O)(=O)c2cccc(F)c2)C[C@H]2[C@@H](c3ccc(-c4ccccc4)cc3)[C@H](CO)N12	-
N#C[C@@H]1[C@@H](c2ccc(-c3ccccc3)cc2)[C@@H](CO)N1C(=O)Cc1ccncc1	-3.97
Cc1ccc(S(=O)(=O)Nc2ccc3c(c2)C(=O)N([C@@H](C)CO)C[C@H](C)[C@@H](CN(C)S(=O)(=O)c2cccs2)OCCCC[C@@H](C)O3)cc1	-
N#C[C@H]1[C@H](c2ccc(-c3ccccc3)cc2)[C@H](CO)N1C(=O)Cc1ccncc1	-
O=C(c1ccc2c(c1)OCO2)N1CC(=O)N2[C@@H](CO)[C@H](c3ccc(C#Cc4ccccc4)cc3)[C@@H]2C1	-4.3
O=C(NC1CCCC1)N1CCCCN2[C@H](CO)[C@H](c3ccc(/C=C/c4ccccc4)cc3)[C@@H]2C1	-9.7
COc1ccccc1S(=O)(=O)N[C@@H]1C=C[C@@H](CC(=O)N2CCOCC2)O[C@H]1CO	-
O=C(C[C@@H]1CC[C@H](NC(=O)CC2CC2)[C@H](CO)O1)NCC(F)(F)F	-
Cc1ccccc1-c1ccc([C@H]2[C@@H](CO)N3C(=O)CN(C(=O)c4ccccc4)C[C@@H]23)cc1	-8.3
COc1ccccc1NC(=O)N1CC(=O)N2[C@H](CO)[C@H](c3ccc(C#CC(C)C)cc3)[C@@H]2C1	-
O=C(c1cccnc1)N1C[C@@H]2N[C@H](C1)C2c1ccc(-c2ccccc2)cc1 (stereo not given in full)	-
COc1ccc(C#Cc2ccc([C@H]3[C@H](CO)N4CCCCN(Cc5ccncc5)C[C@@H]34)cc2)cc1	-
CCCNC(=O)N1CC(=O)N2[C@H](CO)[C@H](c3ccc(C#Cc4ccc(F)cc4)cc3)[C@@H]2C1	-
C/C=C/c1ccc([C@@H]2[C@@H](C#N)N(c3nc(-c4ccccc4)cs3)[C@@H]2CO)cc1	-
O=C(Nc1ccccc1F)N1CCCCN2[C@H](C1)[C@@H](c1ccc(C#Cc3cccnc3)cc1)[C@@H]2CO	-5.14
SMILES	IDE exosite inh
CC(C)C#Cc1ccc([C@H]2[C@H](CO)N3CCCCN(C(=O)c4ccc5c(c4)OCO5)C[C@@H]23)cc1	-
COc1cccc(NC(=O)N2CC(=O)N3[C@@H](CO)[C@@H](c4ccc(Br)cc4)[C@@H]3C2)c1	-
O=C(Nc1ccccc1F)N1CCCCN2[C@@H](CO)[C@@H](c3ccc(C#Cc4cccnc4)cc3)[C@@H]2C1	-
CS(=O)(=O)N1[C@H](C#N)[C@@H](c2ccccc2-c2ccccc2)[C@@H]1CO	-
Cc1ccc(-c2ccc([C@H]3[C@@H](CO)N4C(=O)CN(C(=O)Cc5ccccn5)C[C@@H]34)cc2)cc1	-
Cc1ccccc1-c1ccc([C@@H]2[C@H]3CN(C(=O)Cc4ccccn4)CC(=O)N3[C@H]2CO)cc1	-18
CCC(=O)N1CCCCN2[C@H](C1)[C@H](c1ccc(C#Cc3ccccc3)cc1)[C@@H]2CO	-4.6
